Experimental data from PubChem BioAssay AID1981 (Southern Research Specialized Biocontainment Screening …, 2009).
The campaign covered roughly 2,200 compounds. About 480 (22%) were called active. How the calls were made is not given here. These entries were drawn from the full list. Results with a measured potency or affinity are listed apart.

assay: S. Typhimurium GFP fluorescence modified counterscreen for PhoP regulon inhibitor project dose response (AID 1981); settings: 4 h; series mostly up to 150 µM

| Structure (SMILES) | outcome |
| --- | --- |
| CC(CO)(CO)NCc1ccc(-c2ccccc2)cc1 | inactive |
| Cc1cc(C(=O)NCc2ccco2)no1 | inactive |
| Cc1cc(SCC(N)=O)nc(SCC(=O)c2ccccc2)n1 | inactive |
| COc1ccccc1NS(=O)(=O)c1cccc(C(=O)N/N=C/c2c(C)nn(-c3ccccc3)c2N2CCCC2)c1 | inactive |
| CCC(C)n1c(O)c(C(c2ccccn2)c2c(O)n(C(C)CC)c(=S)[nH]c2=O)c(=O)[nH]c1=S (stereo not drawn) | inactive |
| Cn1c(=O)c(=O)n(C)c2cc(S(=O)(=O)Nc3ccc4c(c3)OCCO4)ccc21 | inactive |
| Cc1ccc(N(CC(=O)Nc2cccc(C)c2)S(=O)(=O)c2cccc3nonc23)cc1 | inactive |
| Nc1cc(N2CCCCC2)c(Cl)cc1[N+](=O)[O-] | inactive |
| CCOc1ccc(-c2noc(CCCC(N)=O)n2)cc1OC | inactive |
| CCOc1ccc(/C=C/C(=O)Nc2ccc(OC)cc2[N+](=O)[O-])cc1 | inactive |
| Nc1ccc(N(c2ccccc2)c2ccc(N)cc2)cc1 | inactive |
| Cc1ccccc1C(=O)N(C)Cc1ccccc1 | inactive |
| CCC(CC)c1nnc(NC(=O)Oc2ccccc2)s1 | inactive |
| CCOCc1nnc(NC(=O)COC)s1 | inactive |
| Cc1cc(C=O)c(C)n1-c1ccc(Oc2ccc([N+](=O)[O-])cn2)cc1 | inactive |
| CCCn1nnc(NC(=O)c2ccc(Br)o2)n1 | inactive |
| Fc1ccc(CCNCc2cccc(Cl)c2)cc1 | inactive |
| COc1cc(CNCc2cccs2)cc(Br)c1OC | inactive |
| c1ccc2c(CCNCc3ccc4c(c3)OCO4)c[nH]c2c1 | inactive |
| COc1ccccc1CNc1nc2nc(C)c(C)c(=O)n2[nH]1 | inactive |
| COc1ccc(CCNC(=S)Nc2cccc3ccccc23)cc1 | inactive |
| Brc1cccc(CNCc2cccs2)c1 | inactive |
| CCN(C(=O)COc1cc(=O)n(CC)c2ccccc12)c1cccc(Cl)c1 | inactive |

| Structure (SMILES) | outcome |
| --- | --- |
| CCN(CC)S(=O)(=O)c1ccc2c(c1)nc(SCC(=O)N1CCOCC1)n2-c1ccccc1OC | inactive |
| O=c1ccc2ccc(Oc3ccc([N+](=O)[O-])cc3[N+](=O)[O-])cc2o1 | inactive |
| O=C(CCN1CCc2ccccc2C1)Nc1ccccc1F | inactive |
| CCCc1nc2c(o1)CC(CC(C)SCC)CC2=O (stereo not drawn) | inactive |
| COc1ccc(S(=O)(=O)Nc2ccc(F)c(F)c2)cc1Cl | inactive |
| S=C(NCc1cccnc1)Nc1ccc(Cl)c(Cl)c1 | inactive |
| CCc1cccc(C)c1NC(=S)NCc1cccn1C | inactive |
| COC(=O)C1=C(CSc2nc3ccccc3o2)NC(=O)NC1c1cc(C)ccc1C (stereo not drawn) | inactive |
| CCn1c(SCc2nc3scc(-c4ccccc4)c3c(=O)[nH]2)nnc1-c1cccs1 | inactive |
| COc1ccc2c(c1)OC1=C(C(=O)CCC1)C2C1=C(O)CCCC1=O (stereo not drawn) | inactive |
| O=C(NNc1nc(-c2ccccc2)cs1)c1ccccc1 | inactive |
| CC(=O)Nc1cccc(-c2csc(Nc3ccccn3)n2)c1 | inactive |
| c1ccc(CN2CCN(c3nc(-c4ccccc4)nc(-n4ccnc4)n3)CC2)cc1 | inactive |
| C#CCOc1ccc(/C=N/O)cc1Cl | inactive |
| Cc1ccc(-c2csc(=S)n2CC(=O)OCC(=O)NCc2ccco2)cc1 | inactive |
| N#Cc1ccc(C(c2nnnn2CCc2ccccc2)N2CCCCCC2)cc1 (stereo not drawn) | inactive |
| Cc1ccc(S(=O)(=O)NNC(=O)c2ccc(O)cc2)cc1 | inactive |
| CC1(C)SC(=S)N(NC(=O)Nc2ccccc2)C1N(O)C(=O)Nc1ccccc1 (stereo not drawn) | inactive |
| O=C(CCN1CCCCC1)NCC1OCCc2ccccc21 (stereo not drawn) | inactive |
| S=C(Nc1cccc(Cl)c1)Nc1cccc2cnccc12 | inactive |
| CCc1nc2cc(Cl)c(Cl)cc2[nH]1 | inactive |
| Cc1cccc(N2CCN(CC(=O)Nc3nccs3)CC2)c1C | inactive |
| CCCOC(=O)Oc1ccc2c(=O)c(Oc3cc(C)cc(C)c3)coc2c1 | inactive |

| Structure (SMILES) | outcome |
| --- | --- |
| COC(=O)c1ccccc1Oc1cnc2ccccc2n1 | inactive |
| CCOC(=O)c1c(/N=C/c2ccc(O)cc2O)sc2c1CCC2 | inactive |
| Cc1cccc(Nc2ncccc2C(=O)NCc2cccs2)c1C | inactive |
| Cc1ccccc1NC(=O)c1sc2nc3c(c(-c4ccco4)c2c1N)CCC3 | inactive |
| O=C(Nc1nc2cc3c(cc2s1)OCO3)C1=COCCO1 | inactive |
| N#Cc1c(NC(=O)c2cnccn2)sc2c1CCCC2 | inactive |
| COc1ccc(/C=C/C(=O)NC(=S)NNC(=O)c2cnccn2)cc1 | inactive |
| COc1ccc(N2CCN(C(=O)CN(c3cccc(Br)c3)S(C)(=O)=O)CC2)cc1 | inactive |
| NC(=O)CCc1c[nH]c2ccccc12 | inactive |
| CCc1nc(SCC(=O)N2CCCc3ccccc32)c2oc3ccccc3c2n1 | inactive |
| O=C(CN1CCN(Cc2ccccc2)CC1)c1c[nH]c2ccccc12 | inactive |
| O=C(CCCOc1ccccc1)N1CCCc2ccccc21 | inactive |
| Cc1ccc2c(c1)[nH]c1c(N3CCN(Cc4ccccc4)CC3)ncnc12 | inactive |
| O=C(Nc1ccc(S(=O)(=O)N2CCCC2)cc1)c1ccc(CN2CCc3ccccc3C2)cc1 | inactive |
| CC1CC(C)CN(CCCNC(=O)C2CCC(=O)N2C2CCCC2)C1 (stereo not drawn) | inactive |
| CCc1ccc(NC(=O)c2noc3c2CCc2ccccc2-3)cc1 | inactive |
| CCSc1nnc(NC(=O)Cc2cccc(OC)c2)s1 | inactive |
| Nn1c(COc2cccc(Br)c2)nnc1SCC(=O)N1CCc2ccccc2C1 | inactive |
| CCCc1cc(=O)oc2cc(OCC(=O)N3CCc4ccccc43)ccc12 | inactive |
| O=[N+]([O-])c1cccc(CN(CCO)Cc2ccccc2)c1 | inactive |
| COCCNC(=O)c1ccccc1NS(=O)(=O)c1ccc(Br)s1 | inactive |
| CCOc1ccc(OCc2ccc(C(=O)N3CCc4ccccc4C3)o2)cc1 | inactive |
| O=C(OCc1nnc(-c2ccccc2)o1)c1ccc(S(=O)(=O)NCc2ccco2)cc1 | inactive |

| Structure (SMILES) | outcome |
| --- | --- |
| COc1ccc(Cl)cc1NC(=O)C(C)OC(=O)c1ccc(NS(=O)(=O)c2ccc3[nH]c(=O)[nH]c3c2)cc1 (stereo not drawn) | inactive |
| O=C(C(=O)N1CCc2ccccc2C1)N1CCc2ccccc2C1 | inactive |
| c1ccc2c(c1)CCN(c1ncnc3c1[nH]c1ccccc13)C2 | inactive |
| CC(C)(C)c1ccc(C(=O)NC(=S)NCc2cccnc2)cc1 | inactive |
| CCn1c2ccccc2c2cc(NC(=O)C(C)Oc3ccccc3)ccc21 (stereo not drawn) | inactive |
| O=C(NCc1cn2ccsc2n1)Nc1ccc(Cl)cc1 | inactive |
| O=Cc1cn(Cc2ccccc2[N+](=O)[O-])c2ccccc12 | inactive |
| COCCNC(=O)c1ccc(C(=O)NCCOC)s1 | inactive |
| C/C(=C\c1ccco1)C1Nc2cccc3cccc(c23)N1 | inactive |
| Cc1ccc(C(=O)NCC(=O)NCC(=O)OCC(=O)c2ccc([N+](=O)[O-])cc2)cc1 | inactive |
| CCCCn1c(-c2ccccc2)nc2c(=O)n(C)c(=O)[nH]c21 | inactive |
| O=C(Cn1nc(Cl)nc1Cl)c1ccc2c(c1)OCCO2 | inactive |
| Cc1ccc2c(c1)C1CN(C)CCC1N2C(=O)COc1ccc(S(=O)(=O)N2CCOCC2)cc1 (stereo not drawn) | inactive |
| N#Cc1ccc(CSc2nnc(-c3ccncc3)n2CCc2ccccc2)cc1 | inactive |
| O=C(Nc1ccccn1)NC1CCCCC1 | inactive |
| O=C(Nc1ccsc1C(=O)NC1CCCCC1)c1ccccc1 | inactive |
| COc1ccc(-c2ccc(-c3noc(-c4cccs4)n3)c(OC)n2)cc1 | inactive |
| CCn1cc(C(C)(C)C)c(C#N)c1NC(C)=O | inactive |
| Cc1[nH]n(-c2ccccc2)c(=O)c1-c1ccc(Cl)cc1 | inactive |
| Cc1c(C(c2cccc([N+](=O)[O-])c2O)c2c(C)n(C)n(-c3ccccc3)c2=O)c(=O)n(-c2ccccc2)n1C | inactive |
| O=C(CCNS(=O)(=O)c1cccc2nsnc12)NCc1cccs1 | inactive |
| CCOC(=O)C1=C(C)NC(SCc2cc(=O)[nH][nH]2)=C(C#N)C1c1cccs1 (stereo not drawn) | inactive |
| COc1ccc(N2C(=O)C3CCCN3C2c2cccc(C)c2)cc1Cl (stereo not drawn) | inactive |

| Structure (SMILES) | outcome |
| --- | --- |
| COc1nccnc1NS(=O)(=O)c1ccc(NC(=S)NC(=O)c2cccnc2)cc1 | inactive |
| COc1cc(OC)c(C(=O)Nc2ccc(S(=O)(=O)Nc3ncccn3)cc2)cc1OC | inactive |
| Cc1ccn2cc(CSc3ccccc3N)nc2c1 | inactive |
| Cc1cccc2cc(C#N)c(N3CCN(C)CC3)nc12 | inactive |
| CCOC(=O)N1CCN(C(=O)C(NC(=O)c2ccc(CC)cc2)C(C)C)CC1 (stereo not drawn) | inactive |
| COc1c(Cl)cnn(-c2ccc(C)cc2)c1=O | inactive |
| O=C(CSCc1ccccc1)N/N=C/c1ccccc1OCc1ccccc1 | inactive |
| O=C(CN1CC(c2ccccc2)CC1=O)N/N=C/c1cc(Br)ccc1O (stereo not drawn) | inactive |
| CC(C)(C)c1ccc(C2CC2C(=O)N/N=C\c2cc3ccccc3nc2Cl)cc1 (stereo not drawn) | inactive |
| CC(C)c1ccc(C2NC(=O)NC3=C2CCc2ccccc23)cc1 (stereo not drawn) | inactive |
| O=C(NC1CCCCC1)C(c1ccncc1)N(CC1CCCO1)C(=O)C(F)(F)F (stereo not drawn) | inactive |
| COc1ccc(Nc2nc(NCc3ccco3)nc(N/N=C/c3ccccc3Cl)n2)cc1 | inactive |
| CCOc1ccc(NC(=O)c2ccc(NC(=O)COC(=O)Cc3ccccc3)cc2)cc1 | inactive |
| Cc1ccc(NC(=S)NC(NC(=O)c2ccco2)C(Cl)(Cl)Cl)cc1 (stereo not drawn) | inactive |
| O=C(c1ccccc1)c1c2c(cc3sc4ccccc4[n+]13)-c1cccc3cccc-2c13 | inactive |
| CN1C(=O)CC(P(=O)(c2ccccc2)c2ccccc2)N(C)C1=O (stereo not drawn) | inactive |
| COc1ccc(N2C(=O)CC(Sc3nc(C)c4c(n3)CCCC4)C2=O)cc1 (stereo not drawn) | inactive |
| COC(=O)c1cc(C#N)c(Oc2ccc(F)cc2)nc1C | inactive |
| Nc1nc2ccccc2n1/N=C/c1ccc(-c2ccccc2)o1 | inactive |
| CN(C)CCCN(C(=O)CCc1ccccc1)c1nc2ccc(Cl)cc2s1 | inactive |
| c1ccc(C2(CNc3ccccn3)CCCC2)cc1 | inactive |
